Assay results: PubChem BioAssay
Unmarked numbers belong to inactive results. For some of these results: Measured potencies and affinities stand elsewhere. Calls of active or inactive are those of the source. Unless noted, how the calls were made is not given here.

Experiments:
[1] = antimalarial activity against Dd2 strain (AID 2302;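 active means growth inhibition above 50% at the single 2 µM test dose, taken to imply half-maximal potency below 2 µM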;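 further: 0% = DMSO untreated growth and 100% = chloroquine plus artemisinin killed control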); details: P. falciparum Dd2 in RBCs, LDH growth readout, 72 h; at 2 µM; hits give high values
[2] = HepG2 cytotoxicity, primary screen, cytotoxicity control for P. falciparum antimalarial project, cell-based, ATP luminescence (AID 2303;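 active means inhibition above 50%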;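 further: 0% = DMSO wells and 100% = digitonin-killed cells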); details: HepG2 viability, 24-48 h, at 10 µM, hits give high values
[3] = target: L-lactate dehydrogenase (Plasmodium falciparum (isolate CDC / Honduras)) (UniProt Q27743); experiment: PfLDH activity inhibition – cell lysate, 3D7 strain, counter-screen for P. falciparum growth inhibition project (AID 2304);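 further: 0% = vehicle and 100% = reference inhibitor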; details: P. falciparum 3D7 crude extract, LDH APAD/NBT absorbance; at 2 µM; hits give high values
Sequence of L-lactate dehydrogenase (Plasmodium falciparum (isolate CDC / Honduras)) (Q27743 whole entry, looked up): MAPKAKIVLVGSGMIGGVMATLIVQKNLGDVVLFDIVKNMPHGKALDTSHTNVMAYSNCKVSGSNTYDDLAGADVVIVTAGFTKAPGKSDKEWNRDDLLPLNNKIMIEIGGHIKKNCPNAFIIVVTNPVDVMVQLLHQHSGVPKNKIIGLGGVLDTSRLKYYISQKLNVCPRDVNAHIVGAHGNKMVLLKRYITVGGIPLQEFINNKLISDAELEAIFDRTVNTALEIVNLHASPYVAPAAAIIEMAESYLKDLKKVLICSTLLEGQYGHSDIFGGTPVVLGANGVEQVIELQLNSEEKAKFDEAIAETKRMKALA

[4] = inhibition of 3D7 malaria parasite growth – strain 3D7 (AID 2306);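 further: 0% = DMSO wells and 100% = chloroquine plus artemisinin control wells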; details: P. falciparum 3D7 erythrocytic growth, LDH absorbance, 72 h; at 2 µM; hits give high values
[5] = target: Calcium-dependent protein kinase 1 (Plasmodium falciparum (isolate 3D7)) (UniProt P62344); experiment: PfCDPK1 kinase inhibitors, biochemical, TCAMS library (AID 1159585; cut-off not given, nearly all actives have IC50 up to about 0.98 µM;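 further: inhibitors leave more ATP so luminescence rises with inhibition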); details: recombinant PfCDPK1, Kinase-Glo ATP depletion luminescence
Sequence of Calcium-dependent protein kinase 1 (Plasmodium falciparum (isolate 3D7)) (P62344 whole entry, looked up): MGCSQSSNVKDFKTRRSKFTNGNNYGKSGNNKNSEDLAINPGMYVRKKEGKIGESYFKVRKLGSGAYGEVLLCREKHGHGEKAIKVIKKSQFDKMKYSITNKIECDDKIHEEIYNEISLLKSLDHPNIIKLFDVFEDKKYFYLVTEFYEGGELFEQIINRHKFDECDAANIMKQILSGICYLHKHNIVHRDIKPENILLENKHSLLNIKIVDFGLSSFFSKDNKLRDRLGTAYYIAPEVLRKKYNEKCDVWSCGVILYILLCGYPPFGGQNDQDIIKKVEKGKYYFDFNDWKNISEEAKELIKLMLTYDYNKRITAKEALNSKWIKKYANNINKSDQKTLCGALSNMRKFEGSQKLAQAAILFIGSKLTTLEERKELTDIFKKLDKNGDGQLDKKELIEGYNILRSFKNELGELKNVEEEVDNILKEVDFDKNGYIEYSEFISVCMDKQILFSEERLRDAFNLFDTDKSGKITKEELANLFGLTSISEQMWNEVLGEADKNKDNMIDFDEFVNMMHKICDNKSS

[6] = target: Plasmodium falciparum protein kinase 6 (PK6, PF3D7_1337100) (UniProt Q8IDW1); experiment: PfPK6 kinase inhibitors, biochemical, TCAMS library (AID 1159586); details: recombinant PfPK6, Kinase-Glo ATP depletion luminescence
Sequence of Plasmodium falciparum protein kinase 6 (PK6, PF3D7_1337100) (Q8IDW1 1-305): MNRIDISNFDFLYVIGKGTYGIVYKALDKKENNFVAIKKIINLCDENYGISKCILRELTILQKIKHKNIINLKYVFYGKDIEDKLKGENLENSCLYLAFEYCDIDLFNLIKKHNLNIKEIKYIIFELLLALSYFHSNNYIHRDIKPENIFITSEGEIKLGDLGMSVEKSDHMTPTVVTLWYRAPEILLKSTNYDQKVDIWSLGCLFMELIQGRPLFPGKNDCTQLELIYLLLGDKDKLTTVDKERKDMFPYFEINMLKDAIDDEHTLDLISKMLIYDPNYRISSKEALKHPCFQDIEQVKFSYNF

[7] = target: Protein kinase 7 (PK7), Plasmodium falciparum 3D7 (PF3D7_0213400) (UniProt Q7YTF7); experiment: inhibition of Plasmodium PK7 catalytic activity – biochemical, TCAMS antimalarial set, Kinase-Glo luminescence (AID 1159587); details: recombinant PfPK7, Kinase-Glo ATP depletion luminescence
Sequence of Protein kinase 7 (PK7), Plasmodium falciparum 3D7 (PF3D7_0213400) (Q7YTF7 1-343): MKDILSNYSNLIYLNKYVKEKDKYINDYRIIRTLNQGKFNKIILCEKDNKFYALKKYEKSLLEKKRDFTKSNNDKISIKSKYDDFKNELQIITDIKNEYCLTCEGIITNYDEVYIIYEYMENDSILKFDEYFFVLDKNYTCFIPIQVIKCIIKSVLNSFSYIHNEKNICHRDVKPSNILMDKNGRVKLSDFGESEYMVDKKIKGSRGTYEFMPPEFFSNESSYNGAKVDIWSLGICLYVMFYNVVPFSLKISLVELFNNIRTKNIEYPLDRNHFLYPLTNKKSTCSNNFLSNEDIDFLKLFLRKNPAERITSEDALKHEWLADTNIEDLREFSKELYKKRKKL

[8] = target: Calcium-dependent protein kinase 4 (Plasmodium falciparum (isolate 3D7)) (UniProt Q8IBS5); experiment: PfCDPK4 kinase inhibitors, biochemical, TCAMS library (AID 1159588; cut-off not given, nearly all actives have IC50 up to about 0.91 µM); details: recombinant PfCDPK4, Kinase-Glo ATP depletion luminescence
Sequence of Calcium-dependent protein kinase 4 (Plasmodium falciparum (isolate 3D7)) (Q8IBS5 whole entry, looked up): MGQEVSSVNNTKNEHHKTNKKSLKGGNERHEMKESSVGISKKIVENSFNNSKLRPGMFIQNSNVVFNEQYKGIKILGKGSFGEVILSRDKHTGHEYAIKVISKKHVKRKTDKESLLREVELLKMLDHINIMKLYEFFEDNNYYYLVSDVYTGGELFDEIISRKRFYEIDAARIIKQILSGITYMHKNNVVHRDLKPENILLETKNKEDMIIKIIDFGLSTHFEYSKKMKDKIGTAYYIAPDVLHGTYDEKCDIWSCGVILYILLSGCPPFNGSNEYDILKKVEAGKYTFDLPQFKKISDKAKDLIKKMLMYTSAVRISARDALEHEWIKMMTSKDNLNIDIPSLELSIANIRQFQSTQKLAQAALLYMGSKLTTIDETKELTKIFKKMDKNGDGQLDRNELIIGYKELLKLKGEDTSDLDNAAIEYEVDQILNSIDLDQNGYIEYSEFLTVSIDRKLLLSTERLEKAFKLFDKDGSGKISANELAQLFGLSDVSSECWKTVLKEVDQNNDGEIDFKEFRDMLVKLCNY

Structure (SMILES) | growth inhibition [1] | inhibition [2] | inhibition [3] [%] | growth inhibition [4] | outcome [5] | outcome [6] | outcome [7] | outcome [8]
Cc1ccc(NC(=O)Nc2ccc(Cl)cc2)cc1-c1cccc(C(=O)Nc2ccc(F)cc2)c1 | 52% (active) | 8% | 5 | 96% (active) | inactive | inactive | inactive | inactive
CC1(C)N=C(N)N=C(N)N1OCCCOc1cccc(C(=O)O)c1 | 96% (active) | 73% (active) | -6 | 94% (active) | inactive | inactive | inactive | inactive
COc1ccc2nccc(NN=Cc3cccc(Cl)c3)c2c1 | 99% (active) | 1% | 3 | 100% (active) | inactive | inactive | inactive | inactive
CN(C)CCNCc1cccc(-c2ccc3c(Nc4ccc(Oc5ccccc5)cc4)ccnc3c2)c1 | 99% (active) | 31% | 2 | 101% (active) | inactive | inactive | inactive | inactive
Ic1cc(CNC2CCCCC2)ccc1OCc1cccc(COc2ccc(CNC3CCCCC3)cc2I)c1 | 34% | -1% | -4 | 93% (active) | inactive | inactive | inactive | inactive
CCc1ccc(S(=O)(=O)Nc2ccc(CCN3CCC(N4CCCCC4)CC3)cc2)cc1 | 13% | 35% | -2 | 100% (active) | inactive | inactive | inactive | inactive
c1cc2nc(CCc3nc4ccc(C5=N[C@H]6CCCC[C@H]6N5)cc4[nH]3)[nH]c2cc1C1=N[C@@H]2CCCC[C@@H]2N1 | 96% (active) | 3% | -2 | 93% (active) | inactive | inactive | inactive | inactive
CCOC(=O)CCCOc1cc(Cc2cnc(N)nc2N)cc(OC)c1OC | 3% | 12% | -7 | 97% (active) | inactive | inactive | inactive | inactive
CCOC(=O)c1ccc(NC(=O)Nc2ccc(Cn3ncc(N4CCCNCC4)c(Cl)c3=O)cc2)cc1 | 58% (active) | 2% | 2 | 88% (active) | inactive | inactive | inactive | inactive
CN(C)Cc1ccc(-c2cc3c(-c4ccc(CN(C)C)cc4)ccnc3[nH]2)cc1 | 96% (active) | 86% (active) | 0 | 100% (active) | inactive | inactive | inactive | inactive
COc1ccc(-c2csc3nc(C)nc(Cl)c23)cc1OC | 95% (active) | -10% | -6 | 97% (active) | inactive | inactive | inactive | inactive
CC(C)(C)CCN1CCC(CNC(=O)c2cc(-c3cccc(C(F)(F)F)c3)cs2)C1 (stereo not given) | 13% | 47% | -1 | 93% (active) | inactive | inactive | inactive | inactive
O=C(Nc1cccc(F)c1)N1CCC(CN2CCOC(c3ccccc3)(c3ccccc3)C2)CC1 | 97% (active) | 12% | 7 | 96% (active) | inactive | inactive | inactive | inactive
O=C(N[C@@H](Cc1ccccc1)C(=O)NCCN1CCCCC1)c1ccc(O)c(-c2cccc(C(F)(F)F)c2)c1 | 3% | 0% | 7 | 92% (active) | inactive | inactive | inactive | inactive
CN=C(NO)NCCN(C)C | -5% | -1% | -2 | 88% (active) | inactive | inactive | inactive | inactive
CC(C)c1ccc(-c2noc(SCC(=O)N(C)c3ccc(F)cc3)n2)cc1 | 77% (active) | 7% | 3 | 84% (active) | inactive | inactive | inactive | inactive
Cc1cc(N2CCN(C)CC2)nc2ccc(NC(=O)Cc3cccc(C(F)(F)F)c3)cc12 | 51% (active) | 26% | 3 | 99% (active) | inactive | inactive | inactive | inactive
NC1=NC(C=Cc2ccccc2)N(OCCCCCCON2C(N)=NC(N)=NC2C=Cc2ccccc2)C(N)=N1 (stereo not given) | 94% (active) | 17% | 3 | 97% (active) | inactive | inactive | inactive | inactive
COc1ccc2nccc([C@@H](O)CN3CCC(NCCOc4ccccc4C(F)(F)F)CC3)c2c1 | 95% (active) | 2% | -5 | 98% (active) | inactive | inactive | inactive | inactive
Cc1nn(C2CCS(=O)(=O)C2)c(C)c1C1Nc2ccccc2C(=O)N1Cc1ccc2c(c1)OCO2 (stereo not given) | 93% (active) | 7% | 2 | 98% (active) | inactive | inactive | inactive | inactive
